Hits are enriched below; roughly 19% of the tested compounds scored in any of these assays.
HT1080 IDH1KD tx: qHTS for induction of synthetic lethality in tumor cells producing 2HG: qHTS for the HT-1080-IDH1KD cell line; HT-1080 IDH1 knockdown viability, ATP luminescence, 48 h; Potency, µM (series often up to 46.1 µM), for the others: top-dose activity, negative = toxicity, most hits filed as cytotoxic; 2% of 360,000 active; AID 686971, 2013;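 further: potency means the concentration at half of the fitted maximal effect; 0% = DMSO wells and -100% = cell-free medium wells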
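% activity derives from luminescence (CellTiter-Glo), normalised to DMSO and no-cell wells. HT-1080-IDH1KD cells, 750/well, had 48 h compound exposure at 37 °C.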
TDP1 cell noCPT: qHTS for Inhibitors of human tyrosyl-DNA phosphodiesterase 1 (TDP1): qHTS in cells in absence of CPT. Potency, µM (top dose mostly 46.2 µM), for inactives: at the highest dose activity change, negative = growth inhibition, actives largely listed as inhibitors. DT40 Tdp1-/- hTDP1 cells, no CPT, ATP luminescence, 48 h. 15% of 420,000 active. AID 686978, 2013; further: potency means the concentration at half of the fitted maximal effect; nearly all actives have a fitted effect of over 55% in size
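No-CPT arm: Tdp1-/-;hTDP1 DT40 cells (400/well) plus compounds, incubated ≥48 hr at 37 °C. Readout CellTiter-Glo luminescence.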
IL-1B inflam inh: qHTS for Inhibitors of Inflammasome Signaling: IL-1-beta AlphaLISA Primary Screen; 4.7% of 360,000 active; activity change, % at 57.5 µM; AID 743279, 2014; THP-1 LPS/ATP IL-1B secretion, AlphaLISA, 16 h; stronger effect = lower value; in the data active means activity change below about -50%; inconclusive means mostly about -30% to -49%
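Secreted IL-1B measured by AlphaLISA bead assay after 16 h compound exposure of THP-1 cells; compounds (final up to 57.5 uM) added 1 h before LPS (250 ng/mL) and ATP (1.25 mM) stimulation; lower signal means less secretion.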
HT1080NT lethal: qHTS for induction of synthetic lethality in tumor cells producing 2HG: qHTS for the HT-1080-NT fibrosarcoma cell line; HT-1080-NT fibrosarcoma viability, CellTiter-Glo ATP luminescence, 48 h; Potency, µM (titrated, usually from 46.1 µM), for the others: at the top dose activity, negative = less viability, actives largely listed as cytotoxic; 1.6% of 360,000 active; AID 686970, 2013;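 further: NT is the 2HG producing partner of a matched IDH1 knockdown line; potency means the concentration at half of the fitted maximal effect; 0% = DMSO-treated cells and -100% = media-only wells without cells; nearly all actives have a fitted effect of over 55% in size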
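750 cells/well, RPMI + 5% FBS; 2 h settle, compound pin-transfer, 48 h at 37 degrees C. CellTiter-Glo 10 min RT, luminescence. Normalized to DMSO and media-only wells.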
DT40 TDP1 CPT: qHTS for Inhibitors of human tyrosyl-DNA phosphodiesterase 1 (TDP1): qHTS in cells in presence of CPT | chicken DT40 Tdp1-/-;hTDP1 cells + 20 nM CPT, ATP luminescence, 48 h | AID 686979, 2013 | Potency, µM (doses to about 46.2 µM), for inactives: at the highest dose activity change, negative = growth inhibition, hits mostly inhibitors | 12% of 420,000 active; further: potency means the concentration at half of the fitted maximal effect; nearly all actives have a fitted effect of over 55% in size
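Chicken DT40 Tdp1-/- cells complemented with human TDP1, 400 cells/well, exposed to compounds plus 20 nM camptothecin for at least 48 h at 37 C; viability read as ATP content by CellTiter-Glo luminescence.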
Starred values were filed as active, the others as inactive; i = inactive; u = inconclusive; x = no result shown; [ ] = dose if it differs, or a comment. Unless noted, the call rests on the fitted dose curve; in most records, active means well fitted curve in the direction sought with a large enough effect; inconclusive means small, poorly fitted or top-dose-only effect, or another doubt; inactive means no such curve, though single readings can be large; an effect the other way counts as inactive or inconclusive. Unless noted, on the % scale 0 is the no-effect control and ±100 the full control effect.

SMILES	HT1080 IDH1KD tx	TDP1 cell noCPT	IL-1B inflam inh	HT1080NT lethal	DT40 TDP1 CPT
O=C(Nc1ccccc1)O[C@@H]1C[C@H]2CCCC(=O)N3CC[C@@H](C1)[C@@H]23	4.9%	-11.5%	-13.2	0.3%	u
c1ccc(-c2n[nH]c(-c3ccccn3)n2)cc1	5.8µM*	u	-12.1	8.2µM*	u
CCOC(=O)c1cnc2c(ccc3ccccc32)c1Nc1cccc(Cl)c1	x	-20.2%	x	x	-5.0%
Cc1nn2c(C)c(C(=O)N3CCN(c4ccc(Cl)cc4)CC3)cnc2c1-c1ccc(F)cc1	x	-2.2%	x	x	1.9%
CCn1nnnc1SCC(=O)Nc1ccc2c(c1)OCCO2	5.2%	-10.9%	11.0	15.1%	5.5%
c1cncc(-c2nc(NCc3ccc4c(c3)OCO4)c3ccccc3n2)c1	-12.0%	20.6µM*	-4.9	0.7%	u
CC(=O)NNS(=O)(=O)c1scc(S(=O)(=O)c2ccc(Cl)cc2)c1C	0.0%	2.6%	2.3	-2.0%	-0.8%
CCCCN(CCCC)C(=O)c1c[nH]c2ccc(S(=O)(=O)Nc3cccc(Cl)c3C)cc2c1=O	x	-12.1%	x	x	-22.8%
COc1ccnc(Oc2ccc(F)cc2)c1C(=O)N/C=N/OCc1ccc(F)cc1Cl	-13.6%	u	-64.5*	2.8%	u
CCC(C(=O)Nc1ccncc1)c1ccccc1 (stereo not drawn)	4.3%	16.4µM*	47.2	4.9%	u
COc1ccc(S(=O)(=O)N2CCCCC2)cc1NC(=O)CSc1nnc(C2CC2)n1C	-0.7%	15.4%	-0.7	-5.5%	-25.7%
Cn1c(NCc2ccccc2F)nc2cc(-c3ccccc3)sc2c1=O	-20.9%	20.6µM*	-17.0	u	18.4µM*
CCOc1ccc(C2c3c(-c4ccccc4O)n[nH]c3C(=O)N2Cc2cccnc2)cc1OC (stereo not drawn)	x	6.4%	x	x	-20.9%
COc1ccc(CNC(=O)CCCn2ccc3cc(S(=O)(=O)N4CCCC4)ccc32)cc1	u	11.6µM*	36.8	u	18.4µM*
COc1ccc(C(=O)OCC(=O)NC2CC2)cc1[N+](=O)[O-]	3.1%	23.1%	-12.0	5.0%	-7.9%
CC(=O)c1cc2c(cc1NC(=O)CSc1nc3ccc(C)cc3[nH]1)OCO2	-25.5%	u	-74.2*	-23.7%	-10.3%
O=C(CN1CCOc2ccccc21)N1CCN(c2cccc(Cl)c2)CC1	-9.9%	29.1µM*	u	-1.5%	u
CC(=O)Nc1cccc(OCC(=O)Nc2sccc2C(N)=O)c1	4.8%	u	0.0	2.7%	u
CCOc1ccc(C(O)(c2ccccc2OC)C(CN2CCCC2)c2ccccc2)cc1 (stereo not drawn)	-2.6%	8.2µM*	u	-15.7%	11.6µM*
COc1ccc(N(CC(=O)Nc2ccc(C)cc2C)S(=O)(=O)c2c(C)n[nH]c2C)cc1	u	18.4µM*	-0.9	-16.0%	-10.9%
Cc1cccc(-c2nc(CN3CCCC(C(=O)NC4CCCC4)C3)c(C)o2)c1 (stereo not drawn)	u	11.6µM*	-23.9	u	u
O=C(OCc1nc2ccc(Cl)cc2n1CCO)c1ccc(O)cc1	u	u	i	u	u
COc1ccc(Cl)cc1NC(=S)N(CCCN1CCOCC1)Cc1cn(C)c2ccccc12	-22.5%	u	-19.1	u	13µM*
CCSc1nc(-c2ccccc2)nc2c1Cc1c(CO)cnc(C)c1O2	x	-1.7%	x	x	-9.4%
CCCCn1c(C2CCCCC2)nc2cc3[nH]c(=O)c(C(C)C)nc3cc21	-2.5%	u	23.6	-4.4%	u
SMILES	HT1080 IDH1KD tx	TDP1 cell noCPT	IL-1B inflam inh	HT1080NT lethal	DT40 TDP1 CPT
CCOC(=O)CNC(=S)N(Cc1ccco1)Cc1ccccc1Cl	-2.2%	7.4%	-14.4	8.4%	u
CCCCn1c(N)c(N(CC(C)C)C(=O)c2cc(C)oc2C)c(=O)[nH]c1=O	-15.8%	-13.0%	i	-9.2%	-11.7%
Cc1ccc(NC(=O)C(C)Oc2ccccc2)cc1S(=O)(=O)N1CCCCCC1 (stereo not drawn)	-18.0%	23.1µM*	-10.8	-14.6%	u
COC(=O)c1c(OCc2cccnc2)cc(=O)n2c1CCN(C(=O)c1ccc(OC)c(F)c1)CC2	x	-13.7%	x	x	7.5%
CCOC(=O)C1(C)C=C(Nc2cccc(OC)c2)C(=O)N1c1ccccc1 (stereo not drawn)	-8.8%	-21.8%	x	-5.3%	-9.1%
O=C(CNC(=O)Cc1ccccc1)NCc1cccc(C(F)(F)F)c1	2.3%	-14.9%	5.2	4.6%	12.1%
Cc1ccc(Nc2cccccc2=O)cc1	29.1µM*	u	-21.1	-3.9%	20.6µM*
O=C(NC1CC1)c1cccc(NC(=O)c2cn3ccccc3n2)c1	-15.1%	u	5.2	-2.6%	u
O=C1c2[nH]nc(-c3ccccc3O)c2C(c2cccc(OCc3ccccc3)c2)N1CCO (stereo not drawn)	x	u	x	x	-1.2%
O=C(Nc1ccc(F)cc1)c1ccccc1F	9.1%	-15.7%	6.4	3.2%	-9.4%
Cc1ccc(C)c(S(=O)(=O)Nc2ccc3scnc3c2)c1	11.6µM*	18.4µM*	-18.9	u	23.1µM*
O=C(c1ccc(N2CCCC2=O)cc1)N1CCN(c2ccccc2F)CC1	26.7%	1.6%	-1.2	24.5%	-28.2%
CCOc1ccc(CCNC(=O)c2cc3c(=O)n(C)c4ccccc4c3n2C)cc1OCC	x	11.6µM*	x	x	23.1µM*
CCOc1ccc(C(=O)Nc2ccc(-n3nncc3-c3ccccc3)cc2)cc1OCC	x	14.6µM*	x	x	18.4µM*
Cn1c(=O)c2c(nc(N/N=C/c3ccc(OC(=O)c4ccco4)cc3)n2Cc2ccccc2Cl)n(C)c1=O	1.1%	8.2µM*	38.2	-4.0%	6.51µM*
Cn1c(=O)c2[nH]c(SCc3cccnc3)nc2n(C)c1=S	14.3%	-28.5%	15.3	8.2%	-9.7%
CCCCCc1c(-c2ccccc2F)ncn1CCc1ccccc1OC	u	18.4µM*	-95.3*	u	16.4µM*
CCN(CC)S(=O)(=O)c1cccc(NC(=O)c2ccc(Br)cc2)c1	-7.5%	20.6µM*	-70.3*	-9.1%	u
O=C(Nc1cccc(Cl)c1)Nc1cc(S(=O)(=O)N2CCOCC2)ccc1N1CCCC1	-2.4%	23.1µM*	-60.1*	-11.3%	14.6µM*
COc1ccc(S(=O)(=O)N2CCCC(C(=O)Nc3cccnc3)C2)cc1Cl (stereo not drawn)	u	14.6µM*	-15.3	0.7%	16.4µM*
